The campaign covered roughly 5,500 compounds. About 2,000 (36%) were called active. Another 18% or so got no clear call; they are omitted. Some of the results follow. A number with no mark means an inactive call. Cut-off read from the data, not from the text of the source: active = normalized growth mostly below about 0.91 (no sharp cut-off); inconclusive = no clear call, values can overlap the other calls; inactive = mostly above about 0.92.
Assay: chemical genetic growth profiling, strain panel (AID 1159580);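 note: tested at 20 µM; growth read once vehicle control cultures reached saturation at 30 °C; 1 = growth at the plate median or of vehicle wells; lower values mean less growth of the strain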
Conditions: growth OD

Compound: C[C@]12CCC3C(CC[C@H]4C[C@@H](O)CC[C@]34C)C1CCC2=O (some centres undefined)
- normalized growth (S. cerevisiae deletion strains, locus YKL068W, active compounds read low): 1.03
- normalized growth (S. cerevisiae deletion strains, locus YKL085W, strain MDH1 (second series), active compounds read low): 0.973
- normalized growth (S. cerevisiae deletion strains, locus YKL085W, strain MDH1, active compounds read low): 0.973
- normalized growth (S. cerevisiae deletion strains, locus YKL160W, strain elf1, active compounds read low): 0.919
- normalized growth (S. cerevisiae deletion strains, locus YKL190W, strain CNB1, active compounds read low): 0.862 (active)
- normalized growth (S. cerevisiae deletion strains, locus YKR001C, strain vps1, active compounds read low): 0.899 (active)
- normalized growth (S. cerevisiae deletion strains, locus YKR026C, strain gcn3, active compounds read low): 1.06
- normalized growth (S. cerevisiae deletion strains, locus YKR091W, strain srl3, active compounds read low): 1.05
- normalized growth (S. cerevisiae deletion strains, locus YLL001W, strain dnm1, active compounds read low): 0.923
- normalized growth (S. cerevisiae deletion strains, locus YLL026W, active compounds read low): 0.994
- normalized growth (S. cerevisiae deletion strains, locus YLL041C, strain sdh2, active compounds read low): 1.04
- normalized growth (S. cerevisiae deletion strains, locus YLR027C, strain aat2, active compounds read low): 0.939
- normalized growth (S. cerevisiae deletion strains, locus YLR039C, strain RIC1, active compounds read low): 0.388 (active)
- normalized growth (S. cerevisiae deletion strains, locus YLR058C, strain SHM2, active compounds read low): 0.799 (active)
- normalized growth (S. cerevisiae deletion strains, locus YLR102C, strain apc9, active compounds read low): 1.02
- normalized growth (S. cerevisiae deletion strains, locus YLR113W, strain HOG1, active compounds read low): 1.01
- normalized growth (S. cerevisiae deletion strains, locus YLR221C, strain rsa3, active compounds read low): 0.86 (active)
- normalized growth (S. cerevisiae deletion strains, locus YLR258W, strain gsy2, active compounds read low): 0.945
- normalized growth (S. cerevisiae deletion strains, locus YLR262C, strain YPT6 (second series), active compounds read low): 0.435 (active)
- normalized growth (S. cerevisiae deletion strains, locus YLR262C, strain YPT6, active compounds read low): 0.413 (active)
- normalized growth (S. cerevisiae deletion strains, locus YLR268W, strain sec22, active compounds read low): 0.834 (active)
- normalized growth (S. cerevisiae deletion strains, locus YLR320W, strain mms22, active compounds read low): 0.606 (active)
- normalized growth (S. cerevisiae deletion strains, locus YLR330W, strain CHS5, active compounds read low): 0.87 (active)
- normalized growth (S. cerevisiae deletion strains, locus YLR342W, strain FKS1 (second series), active compounds read low): 0.733 (active)
- normalized growth (S. cerevisiae deletion strains, locus YLR342W, strain FKS1, active compounds read low): 0.995
- normalized growth (S. cerevisiae deletion strains, locus YLR357W, strain rsc2, active compounds read low): 1.16 [resistant] (active)
- normalized growth (S. cerevisiae deletion strains, locus YLR370C, strain arc18, active compounds read low): 1.04
- normalized growth (S. cerevisiae deletion strains, locus YLR371W, strain rom2, active compounds read low): 1.03
- normalized growth (S. cerevisiae deletion strains, locus YLR384C, strain iki3, active compounds read low): 1.03
- normalized growth (S. cerevisiae deletion strains, locus YLR418C, strain cdc73, active compounds read low): 0.589 (active)
- normalized growth (S. cerevisiae deletion strains, locus YML016C, strain PPZ1, active compounds read low): 0.931
- normalized growth (S. cerevisiae deletion strains, locus YML032C, strain rad52, active compounds read low): 0.744 (active)
- normalized growth (S. cerevisiae deletion strains, locus YML120C, strain ndi1, active compounds read low): 0.935
- normalized growth (S. cerevisiae deletion strains, locus YML124C, strain tub3, active compounds read low): 0.944
- normalized growth (S. cerevisiae deletion strains, locus YMR058W, strain fet3, active compounds read low): 0.943
- normalized growth (S. cerevisiae deletion strains, locus YMR078C, strain ctf18, active compounds read low): 0.979
- normalized growth (S. cerevisiae deletion strains, locus YMR125W, strain sto1, active compounds read low): 1.06
- normalized growth (S. cerevisiae deletion strains, locus YMR129W, active compounds read low): 1.04
- normalized growth (S. cerevisiae deletion strains, locus YMR205C, strain PFK2, active compounds read low): 0.94
- normalized growth (S. cerevisiae deletion strains, locus YMR223W, strain ubp8, active compounds read low): 0.794 (active)
- normalized growth (S. cerevisiae deletion strains, locus YMR231W, strain pep5, active compounds read low): 1.01
- normalized growth (S. cerevisiae deletion strains, locus YMR263W, strain SAP30, active compounds read low): 0.925
- normalized growth (S. cerevisiae deletion strains, locus YMR307W, strain GAS1, active compounds read low): 0.963
- normalized growth (S. cerevisiae deletion strains, locus YNL067W, strain RPL9B, active compounds read low): 0.825 (active)
- normalized growth (S. cerevisiae deletion strains, locus YNL071W, strain lat1, active compounds read low): 0.663 (active)
- normalized growth (S. cerevisiae deletion strains, locus YNL153C, strain GIM3, active compounds read low): 0.747 (active)
- normalized growth (S. cerevisiae deletion strains, locus YNL183C, strain NPR1, active compounds read low): 0.874
- normalized growth (S. cerevisiae deletion strains, locus YNL209W, strain ssb2, active compounds read low): 0.965
- normalized growth (S. cerevisiae deletion strains, locus YNL233W, strain BNI4, active compounds read low): 0.747 (active)
- normalized growth (S. cerevisiae deletion strains, locus YNL248C, strain rpa49, active compounds read low): 0.888
- normalized growth (S. cerevisiae deletion strains, locus YNL250W, strain rad50, active compounds read low): 0.934
- normalized growth (S. cerevisiae deletion strains, locus YNL271C, strain bni1, active compounds read low): 0.94
- normalized growth (S. cerevisiae deletion strains, locus YNL298W, strain CLA4, active compounds read low): 0.869 (active)
- normalized growth (S. cerevisiae deletion strains, locus YNL307C, strain MCK1, active compounds read low): 0.366 (active)
- normalized growth (S. cerevisiae deletion strains, locus YNL322C, strain KRE1 (second series), active compounds read low): 1.03
- normalized growth (S. cerevisiae deletion strains, locus YNL322C, strain KRE1, active compounds read low): 0.908 (active)
- normalized growth (S. cerevisiae deletion strains, locus YNR049C, strain mso1, active compounds read low): 1.04
- normalized growth (S. cerevisiae deletion strains, locus YNR052C, strain pop2, active compounds read low): 0.768 (active)
- normalized growth (S. cerevisiae deletion strains, locus YOL006C, strain TOP1, active compounds read low): 0.425 (active)
- normalized growth (S. cerevisiae deletion strains, locus YOL012C, strain htz1): 1.94
- normalized growth (S. cerevisiae deletion strains, locus YOL147C, strain pex11, active compounds read low): 0.803 (active)
- normalized growth (S. cerevisiae deletion strains, locus YOR001W, strain rrp6, active compounds read low): 0.847 (active)
- normalized growth (S. cerevisiae deletion strains, locus YOR061W, strain CKA2, active compounds read low): 0.91
- normalized growth (S. cerevisiae deletion strains, locus YOR069W, strain VPS5, active compounds read low): 0.913 (active)
- normalized growth (S. cerevisiae deletion strains, locus YOR070C, strain gyp1, active compounds read low): 0.903 (active)
- normalized growth (S. cerevisiae deletion strains, locus YOR080W, strain dia2, active compounds read low): 1.02
- normalized growth (S. cerevisiae deletion strains, locus YOR083W, strain WHI5, active compounds read low): 0.882 (active)
- normalized growth (S. cerevisiae deletion strains, locus YOR106W, strain vam3, active compounds read low): 0.909
- normalized growth (S. cerevisiae deletion strains, locus YOR136W, strain idh2, active compounds read low): 0.999
- normalized growth (S. cerevisiae deletion strains, locus YOR144C, strain elg1, active compounds read low): 0.973
- normalized growth (S. cerevisiae deletion strains, locus YOR184W, strain ser1, active compounds read low): 0.363 (active)
- normalized growth (S. cerevisiae deletion strains, locus YOR231W, strain MKK1, active compounds read low): 0.888
- normalized growth (S. cerevisiae deletion strains, locus YOR265W, strain rbl2, active compounds read low): 0.968
- normalized growth (S. cerevisiae deletion strains, locus YOR270C, strain vph1, active compounds read low): 0.682 (active)
- normalized growth (S. cerevisiae deletion strains, locus YOR290C, strain snf2, active compounds read low): 0.831 (active)
- normalized growth (S. cerevisiae deletion strains, locus YOR316C, strain cot1, active compounds read low): 0.96
- normalized growth (S. cerevisiae deletion strains, locus YPL051W, strain arl3, active compounds read low): 0.926
- normalized growth (S. cerevisiae deletion strains, locus YPL055C, strain LGE1, active compounds read low): 0.677 (active)
- normalized growth (S. cerevisiae deletion strains, locus YPL078C, strain atp4, active compounds read low): 0.898
- normalized growth (S. cerevisiae deletion strains, locus YPL106C, strain sse1, active compounds read low): 1.32 [resistant] (active)
- normalized growth (S. cerevisiae deletion strains, locus YPL240C, strain hsp82, active compounds read low): 1.01
- normalized growth (S. cerevisiae deletion strains, locus YPL241C, strain CIN2, active compounds read low): 0.975
- normalized growth (S. cerevisiae deletion strains, locus YPL256C, strain CLN2, active compounds read low): 0.951
- normalized growth (S. cerevisiae deletion strains, locus YPR119W, strain clb2, active compounds read low): 1.04
- normalized growth (S. cerevisiae deletion strains, locus YPR141C, strain kar3, active compounds read low): 1.03
- normalized growth (S. cerevisiae deletion strains, locus YPR163C, strain tif3, active compounds read low): 0.856 (active)
- normalized growth (S. cerevisiae deletion strains, locus YPR167C, strain met16, active compounds read low): 0.814 (active)
- normalized growth (S. cerevisiae deletion strains, strain wtn01, active compounds read low): 0.849 (active)
- normalized growth (S. cerevisiae strains, strain wild type, active compounds read low): 0.815 (active)

Reference: PubChem BioAssay AID1159580 (chemical genetic matrix, 2015)
